The values below come from the supplement of paper PMC12645437, “Orthogonal IMiD-Degron Pairs Induce Selective Protein Degradation in Cells” (ACS Chemical Biology, 2025).

The target of this assay is T1, CRBN, Q96SW2.
T1 chain: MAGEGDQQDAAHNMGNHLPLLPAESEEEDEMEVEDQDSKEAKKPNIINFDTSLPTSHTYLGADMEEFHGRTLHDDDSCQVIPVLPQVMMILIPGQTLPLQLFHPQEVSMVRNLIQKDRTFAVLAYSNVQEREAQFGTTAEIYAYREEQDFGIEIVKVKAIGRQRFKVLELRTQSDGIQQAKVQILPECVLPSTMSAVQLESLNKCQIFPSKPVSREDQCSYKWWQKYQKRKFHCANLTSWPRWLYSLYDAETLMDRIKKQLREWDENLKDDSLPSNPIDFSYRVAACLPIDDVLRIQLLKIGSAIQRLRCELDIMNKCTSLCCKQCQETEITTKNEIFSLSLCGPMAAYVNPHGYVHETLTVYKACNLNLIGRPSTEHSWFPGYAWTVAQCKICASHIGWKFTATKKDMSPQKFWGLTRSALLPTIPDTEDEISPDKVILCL
Description: log2 fold change of degron read counts, EGFP-low vs EGFP+ sorted cells (limma voom), compound-induced degradation; higher = more compound-induced degradation of the degron-EGFP fusion; degrons are variants of IKZF1/3 zinc finger 2; compound dose not given here. The note with it: Jurkat, 18 h.

[1] abbreviates: compound: compound 19 (5-tert-butyl-thalidomide).
[2] abbreviates: compound: compound 22 (5-morpholino-thalidomide).
Setting [3] is: compound: compound 33 (diphenyl IMiD analogue).

Whole data set: some 8,300 sequences, median “log2 fold change of degron read counts, EGFP-low vs EGFP+ sorted cells (limma voom), compound-induced degradation” near -1.1, cut for the highest 2% near 3.2. Shown is part of a subset that was picked to be rich in the highest values.
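Also: pooled lentiviral library of zinc finger degron-EGFP fusions in mCherry-positive Jurkat cells, FACS-sorted after compound exposure, with degron abundance counted by next-generation sequencing.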

B1: 46F_47N_49S_50V_52G_53H_54V_55F_67L_, Q9UKT9 (peptide)
chain: FNCSVCGHVFTQKGNLLRHIKL
Turning to B1, the “log2 fold change of degron read counts” value by setting is: under setting [1], -2.33; under setting [2], -2.79; under setting [3], -2.91; (compound: thalidomide) -2.16.

B2: 46F_47G_49D_50I_52G_53A_54L_55F_67L_, Q9UKT9 (peptide)
chain: FGCDICGALFTQKGNLLRHIKL
Regarding B2, the “log2 fold change of degron read counts” value under setting [1] came out at 0.711, the “log2 fold change of degron read counts” value under setting [2] was -0.455, the “log2 fold change of degron read counts” value under setting [3] is 0.626 and the “log2 fold change of degron read counts” value (compound: thalidomide) is -1.25.

B3: 46F_47E_49P_50I_52G_53R_54E_55F_67L_, Q9UKT9 (peptide)
chain: FECPICGREFTQKGNLLRHIKL
In the case of B3, the “log2 fold change of degron read counts” value is -3.21 under setting [1], -2.49 under setting [2], -0.551 under setting [3] and 0.22 (compound: thalidomide).

B4: 46F_47F_49D_50V_52G_53A_54M_55F_67L_, Q9UKT9 (peptide)
chain: FFCDVCGAMFTQKGNLLRHIKL
For B4, the “log2 fold change of degron read counts” value under setting [1] was 1.26, the “log2 fold change of degron read counts” value under setting [2] is 0.949, the “log2 fold change of degron read counts” value under setting [3] is -0.289 and the “log2 fold change of degron read counts” value (compound: thalidomide) was -2.16.

B5: 46L_47C_49P_50I_52G_53F_54E_55C_67L_, Q9UKT9 (peptide)
chain: LCCPICGFECTQKGNLLRHIKL
For the sequence B5, the “log2 fold change of degron read counts” value under setting [1] is 0.863, the “log2 fold change of degron read counts” value under setting [2] was found to be 1.38, the “log2 fold change of degron read counts” value under setting [3] was found to be 1.36 and the “log2 fold change of degron read counts” value (compound: thalidomide) came out at 2.2.

B6: 46L_47W_49E_50I_52G_53F_54C_55C_67L_, Q9UKT9 (peptide)
chain: LWCEICGFCCTQKGNLLRHIKL
Consider B6, for which the “log2 fold change of degron read counts” value by setting is: under setting [1], 2.9; under setting [2], 3.31; under setting [3], 2.14; (compound: thalidomide) 0.752.

B7: 46L_47F_49E_50I_52G_53F_54C_55C_67L_, Q9UKT9 (peptide)
chain: LFCEICGFCCTQKGNLLRHIKL
Turning to B7, the “log2 fold change of degron read counts” value under setting [1] was 3.37, the “log2 fold change of degron read counts” value under setting [2] is 3.39, the “log2 fold change of degron read counts” value under setting [3] came to 2.01 and the “log2 fold change of degron read counts” value (compound: thalidomide) was 1.32.

B8: 46L_47C_49E_50I_52G_53F_54C_55C_67L_, Q9UKT9 (peptide)
chain: LCCEICGFCCTQKGNLLRHIKL
B8: the “log2 fold change of degron read counts” value reads like this: under setting [1], 0.944; under setting [2], 0.646; under setting [3], 1.13; (compound: thalidomide) 1.21.

B9: 46L_47A_49E_50I_52G_53F_54C_55C_67L_, Q9UKT9 (peptide)
chain: LACEICGFCCTQKGNLLRHIKL
Turning to B9, the “log2 fold change of degron read counts” value was 2.01 under setting [1], 0.96 under setting [2], -0.0283 under setting [3] and -0.106 (compound: thalidomide).

B10: 46L_47V_49E_50I_52G_53F_54C_55C_67L_, Q9UKT9 (peptide)
chain: LVCEICGFCCTQKGNLLRHIKL
Regarding B10, the “log2 fold change of degron read counts” value is, setting by setting: under setting [1], 1.06; under setting [2], 1.69; under setting [3], 1.86; (compound: thalidomide) 2.44.

B11: 46L_47Y_49E_50I_52G_53F_54C_55C_67L_, Q9UKT9 (peptide)
chain: LYCEICGFCCTQKGNLLRHIKL
As for B11, the “log2 fold change of degron read counts” value under setting [1] was 3.35, the “log2 fold change of degron read counts” value under setting [2] came out at 3.28, the “log2 fold change of degron read counts” value under setting [3] turned out to be 3.07 and the “log2 fold change of degron read counts” value (compound: thalidomide) was 1.36.

B12: 46L_47D_49E_50I_52G_53F_54C_55C_67L_, Q9UKT9 (peptide)
chain: LDCEICGFCCTQKGNLLRHIKL
For B12, the “log2 fold change of degron read counts” value runs as follows: under setting [1], -1.71; under setting [2], -2.74; under setting [3], -1.75; (compound: thalidomide) -1.36.

B13: 46L_47N_49E_50I_52G_53F_54C_55C_67L_, Q9UKT9 (peptide)
chain: LNCEICGFCCTQKGNLLRHIKL
B13: the “log2 fold change of degron read counts” value runs as follows: under setting [1], 0.295; under setting [2], -0.862; under setting [3], -1.01; (compound: thalidomide) -0.716.

B14: 46L_47S_49E_50I_52G_53F_54C_55C_67L_, Q9UKT9 (peptide)
chain: LSCEICGFCCTQKGNLLRHIKL
With B14, the “log2 fold change of degron read counts” value is, setting by setting: under setting [1], 1.68; under setting [2], 1.58; under setting [3], 0.957; (compound: thalidomide) 0.73.

B15: 46F_47N_49N_50I_52G_53A_54C_55F_67L_, Q9UKT9 (peptide)
chain: FNCNICGACFTQKGNLLRHIKL
Turning to B15, the “log2 fold change of degron read counts” value under setting [1] was found to be 0.853, the “log2 fold change of degron read counts” value under setting [2] was -0.00319, the “log2 fold change of degron read counts” value under setting [3] was 0.551 and the “log2 fold change of degron read counts” value (compound: thalidomide) is -0.352.

B16: 46F_47T_49S_50V_52G_53H_54A_55F_67L_, Q9UKT9 (peptide)
chain: FTCSVCGHAFTQKGNLLRHIKL
As to B16, the “log2 fold change of degron read counts” value reads like this: under setting [1], -2.6; under setting [2], -3.26; under setting [3], -2.56; (compound: thalidomide) -2.32.

B17: 46F_47M_49N_50Q_52G_53A_54I_55F_67L_, Q9UKT9 (peptide)
chain: FMCNQCGAIFTQKGNLLRHIKL
Regarding B17, the “log2 fold change of degron read counts” value is -1.99 under setting [1], -2.22 under setting [2], -1.03 under setting [3] and -1.47 (compound: thalidomide).

B18: 46F_47E_49P_50I_52G_53H_54R_55F_67L_, Q9UKT9 (peptide)
chain: FECPICGHRFTQKGNLLRHIKL
B18: the “log2 fold change of degron read counts” value under setting [1] was -2.87, the “log2 fold change of degron read counts” value under setting [2] was -2.87, the “log2 fold change of degron read counts” value under setting [3] is -1.63 and the “log2 fold change of degron read counts” value (compound: thalidomide) was -0.824.
